The subject of assay [1] is thyroid hormone receptor (rat, GH3 cells). The experiment in a line: qHTS assay to identify small molecule agonists of the thyroid receptor (TR) signaling pathway (AID 743066; calls by dose curve). Background: In qHTS, concentration-response curves come from the screen itself.
Assay [2] in a line: qHTS assay to identify small molecule antagonists of the estrogen receptor alpha (ER-alpha) signaling pathway - cell viability counter screen (AID 743074; calls by dose curve;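 further: HEK293 cells carrying ER-alpha-UAS-bla reporter stimulated with 17beta-estradiol; nearly all actives have a fitted effect of over 45% in size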).
Assay [3] is described as follows: qHTS assay to identify small molecule antagonists of the estrogen receptor alpha (ER-alpha) signaling pathway using the BG1 cell line - cell viability counter screen (AID 743081).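 Further: compound given together with 17beta-estradiol as the ER stimulus; nearly all actives have a fitted effect of over 45% in size.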
Assay [4] addresses Aromatase (Homo sapiens) (UniProt P11511). As to the kind of experiment: qHTS assay to identify aromatase inhibitors (AID 743083). Further: nearly all actives have a fitted effect of over 55% in size.
The nature of assay [5]: qHTS assay to identify aromatase inhibitors - cell viability counter screen (AID 743084).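 Further: cells stimulated with testosterone during compound exposure; nearly all actives have a fitted effect of over 55% in size.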
Assay [6] has as its target Aryl hydrocarbon receptor (Homo sapiens) (UniProt P35869). As to the kind of experiment: qHTS assay to identify small molecule that activate the aryl hydrocarbon receptor (AhR) signaling pathway (AID 743085). Further: nearly all actives have a fitted effect of over 15% in size. Further: potency means the concentration at half of the fitted maximal effect.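 On activation: HG2L7.5c1 human HepG2 liver cells with stably integrated DRE-driven firefly reporter.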 The method, boiled down: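 Luminescence (ONE-Glo) from a dioxin-responsive-element luciferase reporter in HG2L7.5c1 HepG2 cells after 24 hr compound exposure at 37C; viability measured by CellTiter-Fluor fluorescence beforehand.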

The nature of assay [7]: qHTS assay to identify small molecule that activate the aryl hydrocarbon receptor (AhR) signaling pathway - cell viability counter screen (AID 743086).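 Further: HepG2 liver cells carrying the AhR DRE luciferase reporter; nearly all actives have a fitted effect of over 45% in size.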 The method, boiled down:
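Cytotoxicity counter screen: CellTiter-Fluor signal (30 min, 37 C) in 4000 HepG2 cells/well carrying the DRE-luciferase reporter, following 24 h compound exposure at 37 C.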

For assay [8], the target named is Peroxisome proliferator-activated receptor gamma (Homo sapiens) (UniProt P37231). The experiment in a line: qHTS assay to identify small molecule agonists of the peroxisome proliferator-activated receptor gamma (PPARg) signaling pathway (AID 743094; active means well fitted activation curve with a large enough effect in the signal ratio in the repeat runs, not every such curve was filed as active; the % refers to the signal ratio). The gist of the method: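 Following 5 h plating at 37C, PPARg-bla HEK293H cells receive compound or DMSO for 17 h; fluorescence intensity is recorded after LiveBLAzer B/G loading for 1 h at room temperature.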
Peroxisome proliferator-activated receptor gamma (Homo sapiens), sequence (P37231 whole entry, looked up): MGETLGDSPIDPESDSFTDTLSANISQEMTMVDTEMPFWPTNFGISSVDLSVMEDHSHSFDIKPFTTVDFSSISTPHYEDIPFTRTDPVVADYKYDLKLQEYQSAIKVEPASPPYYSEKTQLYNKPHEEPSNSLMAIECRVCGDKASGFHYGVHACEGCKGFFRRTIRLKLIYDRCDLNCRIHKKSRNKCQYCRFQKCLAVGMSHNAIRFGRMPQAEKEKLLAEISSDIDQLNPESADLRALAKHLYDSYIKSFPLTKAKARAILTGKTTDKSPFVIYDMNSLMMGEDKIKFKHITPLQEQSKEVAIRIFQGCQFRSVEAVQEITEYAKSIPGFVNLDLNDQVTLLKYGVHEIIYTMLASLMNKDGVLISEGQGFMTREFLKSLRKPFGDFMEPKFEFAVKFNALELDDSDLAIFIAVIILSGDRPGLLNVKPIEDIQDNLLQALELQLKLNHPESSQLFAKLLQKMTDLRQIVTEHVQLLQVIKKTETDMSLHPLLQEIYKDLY

A short description of assay [9]: qHTS assay for small molecule agonists of the antioxidant response element (ARE) signaling pathway - cell viability counter screen (AID 743203; calls by dose curve; further: nearly all actives have a fitted effect of over 55% in size). The gist of the method:
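Compounds in DMSO were pinned onto ARE-bla HepG2 cells plated 5 hrs earlier at 2,000 cells/well. Sixteen hours later at 37C/5% CO2, CellTiter-Glo was added and luminescence measured after 30 min at room temperature.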

A short description of assay [10]: qHTS assay for small molecule activators of the heat shock response signaling pathway (AID 743210; active means well fitted activation curve with a large enough effect in the signal ratio in the repeat runs, with a control signal flat, not every such curve was filed as active; the % refers to the signal ratio; further: potency means the concentration at half of the fitted maximal effect;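 on activation: HeLa cells with beta-lactamase reporter driven by heat shock elements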). The method, boiled down: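 HeLa HSE-bla cells, overnight plating; cpd in DMSO 5 h, 37 C; LiveBLAzer B/G FRET substrate 2.5 h RT; fluorescence intensity read.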
Assay [11] can be described thus: qHTS assay to identify small molecule antagonists of the peroxisome proliferator-activated receptor gamma (PPARg) signaling pathway - cell viability counter screen (AID 743194). Further: nearly all actives have a fitted effect of over 55% in size. The settings on record: Potency: co-treated with 50 nM rosiglitazone unless noted. The method, boiled down: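 Viability was measured as CellTiter-Glo luminescence in GeneBLAzer PPARg UAS-bla HEK293H cells. These cells had been exposed 17 h at 37 C to compounds together with rosiglitazone at 50 nM final, with the beta-lactamase readout taken in the same wells.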

Assay [12] in a line: qHTS assay for small molecule agonists of the antioxidant response element (ARE) signaling pathway (AID 743202; active means well fitted activation curve with a large enough effect in the signal ratio in the repeat runs, not every such curve was filed as active; the % refers to the signal ratio; further: potency means the concentration at half of the fitted maximal effect). The method, boiled down: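 Quantitative high-throughput format in HepG2 cells bearing an integrated ARE-beta-lactamase reporter. Compound exposure lasted 16 h at 37 C, and fluorescence was read 2 h after adding LiveBLAzer B/G substrate at room temperature.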
Assay [13] deals with Estrogen receptor (Homo sapiens) (UniProt P03372). The experiment in a line: qHTS assay to identify small molecule antagonists of the estrogen receptor alpha (ER-alpha) signaling pathway (AID 743069; active means well fitted curve in the direction sought with a large enough effect in the signal ratio in the repeat runs, not every such curve was filed as active; the % refers to the signal ratio; further: potency means the concentration at half of the fitted maximal effect). The gist of the method:
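ER-alpha-UAS-bla GripTite HEK293 line; 2% charcoal-stripped FBS overnight; plated, 4 hr 37C/5% CO2; cpd in DMSO + 17beta-estradiol, 18 hr 37C; LiveBLAzer B/G FRET substrate 2 hr RT; fluorescence intensity.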

The target is the same in assay [14]. The experiment in a line: qHTS assay to identify small molecule agonists of the estrogen receptor alpha (ER-alpha) signaling pathway (AID 743075; calls by dose curve;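 further: HEK293 GripTite cells with ER-alpha and UAS-driven beta-lactamase reporter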).
Assay [15] in a line: qHTS assay for small molecule activators of the heat shock response signaling pathway - cell viability counter screen (AID 743209). Further: nearly all actives have a fitted effect of over 50% in size. Further: potency means the concentration at half of the fitted maximal effect. The gist of the method: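 Counter screen for cytotoxicity in HeLa HSE-bla reporter cells. Treatment was 5 h at 37 C; viability was detected by luminescent ATP assay (CellTiter-Glo) in the same wells as the beta-lactamase read.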
A short description of assay [16]: qHTS assay to identify small molecule antagonists of the thyroid receptor (TR) signaling pathway (AID 743065). The method, boiled down: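 Antagonism measured as loss of luciferase signal in GH3 cells stably carrying a TRE-luciferase reporter, co-treated with compound and T3 (1 nM final) for 23.5 h at 37 C. Viability was read in the same well by CellTiter-Fluor.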

Assay [17] deals with Estrogen receptor (Homo sapiens) (UniProt P03372). The experiment in a line: qHTS assay to identify small molecule agonists of the estrogen receptor alpha (ER-alpha) signaling pathway using the BG1 cell line (AID 743079). Further: nearly all actives have a fitted effect of over 20% in size. Further: potency means the concentration at half of the fitted maximal effect. The settings on record: BG1Luc4E2 cells, ERE-luciferase agonist, 22 h; activation: at 70.3 µM (top of the series).
Estrogen receptor (Homo sapiens), sequence (P03372 whole entry, looked up): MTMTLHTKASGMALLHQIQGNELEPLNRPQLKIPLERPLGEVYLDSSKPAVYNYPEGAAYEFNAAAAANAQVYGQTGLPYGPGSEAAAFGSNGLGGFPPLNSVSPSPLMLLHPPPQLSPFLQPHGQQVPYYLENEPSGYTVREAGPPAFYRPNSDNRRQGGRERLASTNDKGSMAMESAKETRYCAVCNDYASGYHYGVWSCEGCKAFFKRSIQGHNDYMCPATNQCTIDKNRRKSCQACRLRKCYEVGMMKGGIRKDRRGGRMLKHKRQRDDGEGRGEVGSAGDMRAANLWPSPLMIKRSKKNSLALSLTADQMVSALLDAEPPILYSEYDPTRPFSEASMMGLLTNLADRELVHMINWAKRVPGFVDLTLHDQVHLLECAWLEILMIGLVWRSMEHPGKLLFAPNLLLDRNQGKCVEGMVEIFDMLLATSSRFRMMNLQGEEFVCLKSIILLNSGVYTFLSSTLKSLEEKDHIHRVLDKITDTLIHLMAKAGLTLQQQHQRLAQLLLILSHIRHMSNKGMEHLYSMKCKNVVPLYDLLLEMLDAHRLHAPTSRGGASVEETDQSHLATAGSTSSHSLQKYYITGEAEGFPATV
Assay [18] concerns the target Peroxisome proliferator-activated receptor gamma (Homo sapiens) (UniProt P37231). As to the kind of experiment: qHTS assay to identify small molecule antagonists of the peroxisome proliferator-activated receptor gamma (PPARg) signaling pathway (AID 743191; calls by dose curve; further: nearly all actives have a fitted effect of over 30% in size). The method, boiled down:
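Beta-lactamase reporter under UAS control in HEK293H PPARg-bla cells; compound treatment 17 h at 37C. Read-out: fluorescence intensity after 1 h room-temperature incubation with LiveBLAzer B/G FRET substrate.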

Assay [19] can be described thus: qHTS assay to identify small molecule antagonists of the estrogen receptor alpha (ER-alpha) signaling pathway using the BG1 cell line (AID 743080; calls by dose curve;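 further: BG1 cells stimulated with 17beta-estradiol alongside compound; nearly all actives have a fitted effect of over 25% in size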). The method, boiled down: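 BG1-Luc-4E2 cells (endogenous full-length ER-alpha, stable 4×ERE-luciferase) were starved 5 days in phenol-red-free medium with 10% charcoal-stripped FBS, plated 24 h, then given compound plus 17beta-estradiol for 21.5 h at 37 C; ONE-Glo luminescence read after 30 min.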

Records with an inconclusive call do not appear. Calls of active or inactive are those of the source. Unless noted, the call rests on the fitted dose curve; in most records, active means well fitted curve in the direction sought with a large enough effect in the repeat runs; inconclusive means weak or mixed curves; inactive means no such curve, though single readings can be large; an effect the other way counts as inactive or inconclusive.

Aromatase (Homo sapiens), sequence (P11511 whole entry, looked up): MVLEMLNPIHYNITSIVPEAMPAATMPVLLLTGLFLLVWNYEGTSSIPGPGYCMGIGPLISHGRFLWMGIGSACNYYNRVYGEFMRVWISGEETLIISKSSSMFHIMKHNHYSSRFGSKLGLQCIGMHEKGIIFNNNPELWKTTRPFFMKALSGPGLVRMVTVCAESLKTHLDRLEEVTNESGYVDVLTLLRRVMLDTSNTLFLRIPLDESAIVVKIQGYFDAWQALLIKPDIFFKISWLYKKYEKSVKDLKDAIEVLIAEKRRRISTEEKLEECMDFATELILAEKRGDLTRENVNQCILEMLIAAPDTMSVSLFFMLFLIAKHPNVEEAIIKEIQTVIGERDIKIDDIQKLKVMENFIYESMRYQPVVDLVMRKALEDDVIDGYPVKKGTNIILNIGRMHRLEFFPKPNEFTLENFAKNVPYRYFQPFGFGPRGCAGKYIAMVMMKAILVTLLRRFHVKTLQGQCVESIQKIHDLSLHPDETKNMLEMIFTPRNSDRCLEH
Aryl hydrocarbon receptor (Homo sapiens), sequence (P35869 whole entry, looked up): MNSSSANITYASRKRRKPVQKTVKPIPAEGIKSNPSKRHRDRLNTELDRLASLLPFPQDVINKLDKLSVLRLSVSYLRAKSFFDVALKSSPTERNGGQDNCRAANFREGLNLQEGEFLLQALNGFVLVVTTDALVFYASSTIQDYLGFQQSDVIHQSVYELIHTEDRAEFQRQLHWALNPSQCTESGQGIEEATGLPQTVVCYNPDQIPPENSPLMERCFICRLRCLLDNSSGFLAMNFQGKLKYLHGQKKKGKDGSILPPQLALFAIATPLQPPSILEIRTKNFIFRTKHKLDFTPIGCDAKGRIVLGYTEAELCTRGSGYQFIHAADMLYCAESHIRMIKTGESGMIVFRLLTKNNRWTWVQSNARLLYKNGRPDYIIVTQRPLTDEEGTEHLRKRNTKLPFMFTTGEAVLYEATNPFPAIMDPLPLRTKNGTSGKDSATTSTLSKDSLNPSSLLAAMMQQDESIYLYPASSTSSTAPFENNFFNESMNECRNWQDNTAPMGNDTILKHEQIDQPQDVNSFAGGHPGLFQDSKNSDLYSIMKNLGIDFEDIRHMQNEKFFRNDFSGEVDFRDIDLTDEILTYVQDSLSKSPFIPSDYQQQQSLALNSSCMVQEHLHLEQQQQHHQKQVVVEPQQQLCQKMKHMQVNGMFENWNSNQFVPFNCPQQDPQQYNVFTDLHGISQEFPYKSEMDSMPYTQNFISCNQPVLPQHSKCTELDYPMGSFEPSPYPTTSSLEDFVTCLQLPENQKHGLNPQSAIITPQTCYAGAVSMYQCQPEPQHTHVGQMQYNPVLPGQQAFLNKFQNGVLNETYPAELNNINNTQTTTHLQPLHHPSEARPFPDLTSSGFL

For the molecule `COc1ccc2[nH]cc(CCN(C(C)C)C(C)C)c2c1`, the Potency result in assay [1], in assay [2], in assay [3], in assay [4], in [5] and in assay [7] was “inactive” throughout. For the same molecule, the Potency result in [8], in assay [9] and in assay [10] was “inactive” each time. Also, the Potency in assay [6] was 22.2 µM (active).
Consider `CN1C2CCC(C)(C)C1CC(OC(=O)C(O)(c1cccs1)c1cccs1)C2` (centres undefined), for which the Potency result in assay [11], in [12] and in [10] was “inactive” in each case.
For the molecule `O.O.O.O=C([O-])[C@H]([O-])[C@@H]([O-])C(=O)[O-].O=C([O-])[C@H]([O-])[C@@H]([O-])C(=O)[O-].[K+].[K+].[Sb+3].[Sb+3]`, the Potency entry in assay [1], in assay [2], in assay [14], in [5], in assay [6] and in assay [11] was “inactive” throughout. The Potency entry in assay [9] and in assay [15] was “inactive” in each case. In addition, the Potency in assay [13] is 17.5 µM [inhibitor] (active).
Regarding `CCN(CC)Cc1nccn1-c1ccc([N+](=O)[O-])cc1C(=O)c1ccccc1Cl`, the Potency result in [1], in assay [2], in assay [5], in assay [7], in assay [9] and in [10] was “inactive” throughout. Further, in assay [12], the Potency was 21.1 µM (active).
As for `Cc1ccn2nc(S(=O)(=O)Nc3c(F)cccc3F)nc2n1`, the Potency entry in assay [2], in assay [3], in assay [4], in assay [5], in assay [6] and in assay [7] was “inactive” throughout. Moreover, the Potency entry in assay [12], in [9], in [15] and in assay [10] was “inactive” throughout.
As for `C#CCC1=C(C)C(OC(=O)C2C(C=C(C)C)C2(C)C)CC1=O` (centres undefined), the Potency in [16] was 60.7 µM (active). In addition, the Potency result in [2], in assay [3], in [6], in assay [7], in assay [11] and in [9] was “inactive” in each case. The Potency result in assay [15] is “inactive”.
With `S=C=NCCc1ccccc1`, the Potency result in [1], in assay [13], in [2], in [14], in [3] and in [4] was “inactive” in each case. Further, the Potency entry in [7], in assay [8], in [18] and in [11] was “inactive” throughout. Also, the Potency in assay [17] was 54.6 µM (active); in [6] it was 54.6 µM (active); in assay [15], 55.1 µM (active).
Take `ClC1=C(Cl)[C@]2(Cl)[C@@H]3[C@H]4C[C@H]([C@@H]5O[C@H]45)[C@@H]3[C@@]1(Cl)C2(Cl)Cl`: the Potency entry in [1], in assay [13], in [2], in [14], in assay [17] and in assay [19] was “inactive” throughout. Moreover, the Potency entry in [3], in [4], in assay [5], in assay [6], in assay [7] and in [8] was “inactive” throughout. Also, the Potency entry in assay [11], in [9] and in assay [15] was “inactive” in each case. Further, the Potency in assay [10] was 51.8 µM (active).
With `Cc1c([N+](=O)[O-])c(C)c([N+](=O)[O-])c(C(C)(C)C)c1[N+](=O)[O-]`, the Potency entry in [1], in assay [2], in [14], in assay [17], in assay [19] and in [3] was “inactive” each time. The Potency result in assay [5], in assay [6], in [7], in assay [8], in assay [11] and in assay [12] was “inactive” throughout. Also, the Potency entry in assay [9], in [15] and in assay [10] was “inactive” throughout.
Turning to `CCC(C)Nc1c([N+](=O)[O-])cc(C(C)(C)C)cc1[N+](=O)[O-]` (centres undefined), the Potency entry in [13], in [2], in [14], in [19], in assay [3] and in [4] was “inactive” in each case. Besides, the Potency entry in assay [5], in assay [6], in [7], in assay [18], in assay [11] and in [9] was “inactive” throughout. Besides, the Potency in assay [17] is 61.1 µM (active).

Source of the values: PubChem BioAssay (Tox21).
